# Experimental data from the OligoGym collection.
# Columns and labels:
# Assay in all cases: pooled miR-30 sensor sort-seq; sequence = guide strand
# Settings in all cases: shRNA
# ANAPC5 = molecular target: ANAPC5
# AMPH = molecular target: AMPH
# AMY2A = molecular target: AMY2A
# AP1S1 = molecular target: AP1S1
# ANXA5 = molecular target: ANXA5
# AP3B1 = molecular target: AP3B1
# APOBEC3A = molecular target: APOBEC3A
# ARHGAP30 = molecular target: ARHGAP30
# ARPC4 = molecular target: ARPC4
# ASPRV1 = molecular target: ASPRV1
# ATP10B = molecular target: ATP10B
# ATP6V0A4 = molecular target: ATP6V0A4
# AVPR1B = molecular target: AVPR1B
# BAX = molecular target: BAX
# BBC3 = molecular target: BBC3
# BARX2 = molecular target: BARX2
# BCL7A = molecular target: BCL7A
# C11orf49 = molecular target: C11orf49
# C15orf54 = molecular target: C15orf54
# C17orf71 = molecular target: C17orf71
# C1QL1 = molecular target: C1QL1
# C1orf84 = molecular target: C1orf84
# C20orf112 = molecular target: C20orf112
# C20orf54 = molecular target: C20orf54
# C1orf64 = molecular target: C1orf64
# C1orf61 = molecular target: C1orf61
# Further: reference of the scale not given here.
sequence,measurement,setting,value
TACACTTGTTTTGTGAACCTCT,sensor-assay potency score (higher = more potent),ANAPC5,0.756
TTTTACTTTAGAACAATCTGTG,sensor-assay potency score (higher = more potent),AMPH,0.225
TACAGTTTAAACACTTGGCTGA,sensor-assay potency score (higher = more potent),ANAPC5,0.833
TTGTGAATAATGAAGTATCCTG,sensor-assay potency score (higher = more potent),AMPH,-0.215
TACTTTAGAACAATCTGTGAAG,sensor-assay potency score (higher = more potent),AMPH,-0.229
ATAGCTATCGGATCTCTTCTGC,sensor-assay potency score (higher = more potent),ANAPC5,0.457
TTTACCATCATTGAAATCCCAT,sensor-assay potency score (higher = more potent),AMY2A,-0.145
TTTGACAGTGTAATATCTGGGC,sensor-assay potency score (higher = more potent),ANAPC5,0.588
TGTAATACAACCGCTTTCCTAT,sensor-assay potency score (higher = more potent),ANAPC5,-0.539
TTGTACAGCCTAGCATCCCAGA,sensor-assay potency score (higher = more potent),AMY2A,-1.14
AAACTCTTCAAACACTTTCTGT,sensor-assay potency score (higher = more potent),AMPH,-0.65
TTGTCTGTGAAGGTGACCGAGG,sensor-assay potency score (higher = more potent),AMPH,-0.658
TTTCAGCACACTCTTCTTGGAG,sensor-assay potency score (higher = more potent),AP1S1,-0.813
TATATTTACAGTTATTAGGGAG,sensor-assay potency score (higher = more potent),AP1S1,0.379
TACACTTTAGTACTACAGCAGT,sensor-assay potency score (higher = more potent),ANXA5,-0.815
TAGCATAATAGAGGGTCTCTGC,sensor-assay potency score (higher = more potent),ANXA5,-0.439
TTTAGTTGCGAACTTCACTAAT,sensor-assay potency score (higher = more potent),ANXA5,-0.975
TCAAATGAGACACACTTCGTGT,sensor-assay potency score (higher = more potent),ANXA5,-0.219
TTTCACAACAGCAAGGAGTAGT,sensor-assay potency score (higher = more potent),ANXA5,-0.0711
TTGGTCATGAGCATGCTAGTAT,sensor-assay potency score (higher = more potent),ANXA5,-0.14
TCTTATAGACAACTTTGAGGTC,sensor-assay potency score (higher = more potent),AP1S1,-0.45
TAAATTGCCAGAAGTCTCGCGG,sensor-assay potency score (higher = more potent),ANXA5,0.467
TCGCGCACCATCTTCTTCCGTT,sensor-assay potency score (higher = more potent),AP1S1,-0.362
TTCTTCCGTTCCTTGTCCGAAG,sensor-assay potency score (higher = more potent),AP1S1,-0.991
TCTCTTATAGACAACTTTGAGG,sensor-assay potency score (higher = more potent),AP1S1,-1.16
TTTCTGTCAGTACTTTTTCATT,sensor-assay potency score (higher = more potent),ANXA5,-1.52
TTCAGCACACTCTTCTTGGAGG,sensor-assay potency score (higher = more potent),AP1S1,-0.8
TAAACTTAGTAACATTAAGTAC,sensor-assay potency score (higher = more potent),ANXA5,-0.822
TCTAAGAGCTCCACGTATCGGT,sensor-assay potency score (higher = more potent),AP1S1,0.301
ATAGACAACTTTGAGGTCCCTC,sensor-assay potency score (higher = more potent),AP1S1,0.0527
TTTGAGGTCCCTCCACTCCAGG,sensor-assay potency score (higher = more potent),AP1S1,-1.48
TTTGCAGCCGCAGTTTTCCCTG,sensor-assay potency score (higher = more potent),AP1S1,-0.931
TTCTGATTTCAGGTCATCCAGA,sensor-assay potency score (higher = more potent),ANXA5,-0.946
TTAATTTTTCAAATTTTCCAGT,sensor-assay potency score (higher = more potent),ANXA5,0.274
TAGATTTCACAACAGCAAGGAG,sensor-assay potency score (higher = more potent),ANXA5,-0.538
TTTGTCTAAGAGCTCCACGTAT,sensor-assay potency score (higher = more potent),AP1S1,-0.832
TAAGAGCTCCACGTATCGGTGG,sensor-assay potency score (higher = more potent),AP1S1,0.135
ATCTCTTATAGACAACTTTGAG,sensor-assay potency score (higher = more potent),AP1S1,-0.956
TTCTTCCTAAACTCCTTCCTGA,sensor-assay potency score (higher = more potent),ANXA5,-0.49
TTCTTCTATGACGTGTATGTGT,sensor-assay potency score (higher = more potent),ANXA5,-0.0894
ATATCTCTTATAGACAACTTTG,sensor-assay potency score (higher = more potent),AP1S1,-1.12
TTCAACTTGAGCTTCATCAATT,sensor-assay potency score (higher = more potent),ANXA5,-0.586
TAGACAACTTTGAGGTCCCTCC,sensor-assay potency score (higher = more potent),AP1S1,-0.899
TAATCTTTTGAATACAATCATC,sensor-assay potency score (higher = more potent),ANXA5,-1.12
TTGCAGTAGGTCAGCCTGCTCG,sensor-assay potency score (higher = more potent),AP1S1,-0.856
TTCTTCATAAACTTGTTTGATG,sensor-assay potency score (higher = more potent),ANXA5,-0.36
TTCATAAGCATCATAAAGCCGA,sensor-assay potency score (higher = more potent),ANXA5,-0.311
TTCTTCTTCATAAACTTGTTTG,sensor-assay potency score (higher = more potent),ANXA5,-0.985
TGTGATGAGCTCATTGTCTTGG,sensor-assay potency score (higher = more potent),AP1S1,0.479
TTCGAATAGATTTCACAACAGC,sensor-assay potency score (higher = more potent),ANXA5,-0.293
TTGAAATCCTGATATAGTCATG,sensor-assay potency score (higher = more potent),ANXA5,-1.04
TTATAGACAACTTTGAGGTCCC,sensor-assay potency score (higher = more potent),AP1S1,0.854
TACTTCTACATTTCGAACTGAT,sensor-assay potency score (higher = more potent),AP3B1,0.236
TAAAAATCTACTTGATCGGGAG,sensor-assay potency score (higher = more potent),APOBEC3A,0.575
TGCTGGTCCATCTTGACCGAGG,sensor-assay potency score (higher = more potent),APOBEC3A,-1.28
TTGTTGGATTTATCCTCCCTGT,sensor-assay potency score (higher = more potent),ARHGAP30,-0.894
TTCATCTCACTGATCTCCTTGT,sensor-assay potency score (higher = more potent),ARPC4,0.358
TTGAGGTCATTGATGACTTCAA,sensor-assay potency score (higher = more potent),ASPRV1,-0.277
TTTGTCATCAACAGCAGCTTGA,sensor-assay potency score (higher = more potent),ASPRV1,-0.258
TTTATTGCTTTATCAAAGCGGT,sensor-assay potency score (higher = more potent),ATP10B,-0.352
TTTCGTCACAGGATCCTCCAGA,sensor-assay potency score (higher = more potent),ATP6V0A4,0.303
TGTGTCTTGACTTTTAGGTTTT,sensor-assay potency score (higher = more potent),AVPR1B,-1.08
TTCTTGGTGGACGCATCCTGAG,sensor-assay potency score (higher = more potent),BAX,-1.72
ATGCGCTTGAGACACTCGCTCA,sensor-assay potency score (higher = more potent),BAX,-1.61
TACAGGACCCTCCAGGGTGAGG,sensor-assay potency score (higher = more potent),BBC3,-1.57
AAACATGTCAGCTGCCACTCGG,sensor-assay potency score (higher = more potent),BAX,-0.504
TCCGCCGCTCGTACTGTGCGTT,sensor-assay potency score (higher = more potent),BBC3,-1.32
TCGTACTGTGCGTTGAGGTCGT,sensor-assay potency score (higher = more potent),BBC3,0.393
TTGGATCCAGCCCAACAGCCGC,sensor-assay potency score (higher = more potent),BAX,-1.52
TTGAGACACTCGCTCAGCTTCT,sensor-assay potency score (higher = more potent),BAX,-0.529
TTGAGGTCGTCCGCCATCCGCC,sensor-assay potency score (higher = more potent),BBC3,-1.67
TTAAGAACCATTTTCTTCCATT,sensor-assay potency score (higher = more potent),BARX2,-0.688
TACAGTATCTTACAGGCTGGGC,sensor-assay potency score (higher = more potent),BBC3,-0.231
TTGCCGTCAGAAAACATGTCAG,sensor-assay potency score (higher = more potent),BAX,-0.725
TTGTACAGGACCCTCCAGGGTG,sensor-assay potency score (higher = more potent),BBC3,-1.05
TAGGAGAGGAGGCCGTCCCAAC,sensor-assay potency score (higher = more potent),BAX,-1.61
TTACTGTCCAGTTCGTCCCCGA,sensor-assay potency score (higher = more potent),BAX,-0.0654
TTCATGATCTGCTCAGAGCTGG,sensor-assay potency score (higher = more potent),BAX,0.0889
TGCGCTTGAGACACTCGCTCAG,sensor-assay potency score (higher = more potent),BAX,0.0222
TCATGATCTGCTCAGAGCTGGT,sensor-assay potency score (higher = more potent),BAX,-1.61
ATCAGTTCCGGCACCTTGGTGC,sensor-assay potency score (higher = more potent),BAX,-0.369
TGCGTTGAGGTCGTCCGCCATC,sensor-assay potency score (higher = more potent),BBC3,-1.7
TTTCTCAAAGTAATCGCAGGTC,sensor-assay potency score (higher = more potent),BARX2,0.887
TGTGCGTTGAGGTCGTCCGCCA,sensor-assay potency score (higher = more potent),BBC3,-0.785
TCGTCGATCATGAAAGTCTTGT,sensor-assay potency score (higher = more potent),BARX2,-0.832
TGCTCCGCCAGCGAGAGCGAGG,sensor-assay potency score (higher = more potent),BBC3,-2.06
TGCTCCTCTTGTCTCCGCCGCT,sensor-assay potency score (higher = more potent),BBC3,-1.11
TTGAGCACCAGTTTGCTGGCAA,sensor-assay potency score (higher = more potent),BAX,0.213
TCGATCCTGGATGAAACCCTGA,sensor-assay potency score (higher = more potent),BAX,-0.785
TTCTCTTCAGCTTCAATCTCTT,sensor-assay potency score (higher = more potent),BARX2,-0.0921
TCAATCTCTTCTGATGTGGGGA,sensor-assay potency score (higher = more potent),BARX2,0.111
TAATCGCAGGTCTCCTTGGAGA,sensor-assay potency score (higher = more potent),BARX2,-1.07
TCGGAAAAAGACCTCTCGGGGG,sensor-assay potency score (higher = more potent),BAX,-0.669
TCTTGGTGGACGCATCCTGAGG,sensor-assay potency score (higher = more potent),BAX,-1.92
ATGATCTGCTCAGAGCTGGTGG,sensor-assay potency score (higher = more potent),BAX,-1.15
AATCATCCTCTGCAGCTCCATG,sensor-assay potency score (higher = more potent),BAX,-1.42
TACTGTCCAGTTCGTCCCCGAT,sensor-assay potency score (higher = more potent),BAX,-0.951
AACATGTCAGCTGCCACTCGGA,sensor-assay potency score (higher = more potent),BAX,-1.25
TTTAAGAACCATTTTCTTCCAT,sensor-assay potency score (higher = more potent),BARX2,0.594
TAGAAAAGGGCGACAACCCGGC,sensor-assay potency score (higher = more potent),BAX,-0.132
TGATGGTTCTGATCAGTTCCGG,sensor-assay potency score (higher = more potent),BAX,-0.352
TCAGCTTCAATCTCTTCTGATG,sensor-assay potency score (higher = more potent),BARX2,-1.18
TATACAGTATCTTACAGGCTGG,sensor-assay potency score (higher = more potent),BBC3,-0.558
TTGTCTCCGCCGCTCGTACTGT,sensor-assay potency score (higher = more potent),BBC3,-1
TAGTAGTTCTGTTCGCACCCAA,sensor-assay potency score (higher = more potent),BCL7A,0.392
TTGTACAAACCATATCTACTGA,sensor-assay potency score (higher = more potent),BCL7A,-0.0617
TTCTGAGTGAGCTCCAGCGGGA,sensor-assay potency score (higher = more potent),C11orf49,-1.01
TTGGCTAATATCTTCCCTGTTT,sensor-assay potency score (higher = more potent),C11orf49,-0.438
AACAACAACAAGAATATCCTGC,sensor-assay potency score (higher = more potent),C15orf54,0.568
TTCACCTTCTTGAAGAACCTGC,sensor-assay potency score (higher = more potent),C15orf54,0.924
TTGATGCTTCCAGAACTCGTGT,sensor-assay potency score (higher = more potent),C17orf71,-0.713
TATAACTTTGGTCAGACGGGGC,sensor-assay potency score (higher = more potent),C1QL1,-0.517
TAGTTACATAGATCTCAGGCTG,sensor-assay potency score (higher = more potent),C1orf84,-0.122
TTCATCTGCAGAGCGCAGCAGG,sensor-assay potency score (higher = more potent),C20orf112,-0.526
TTGCAGAAGTCCGCGGACGAGA,sensor-assay potency score (higher = more potent),C20orf54,-1.3
TTTCTTGTCTCGCTCTCACAGG,sensor-assay potency score (higher = more potent),C20orf112,-0.96
TTGAAGACCTCACAGGCGCAGC,sensor-assay potency score (higher = more potent),C1orf64,-1.07
TCCAACTCAATGACAAACCGAT,sensor-assay potency score (higher = more potent),C1orf84,-0.656
TTACATAGATCTCAGGCTGGAA,sensor-assay potency score (higher = more potent),C1orf84,-0.261
TTTGGTCTCCCAACTTAGCCAT,sensor-assay potency score (higher = more potent),C1orf61,-0.53
